Measured values: PubChem BioAssay (Tox21)
Results filed as inconclusive are left out. Where a call stands in place of a potency, no number is given. Unmarked numbers belong to inactive results. Active and inactive are the calls of the source. Calls come from the whole dose curve; as a rule, active = well fitted cell-killing curve with a large enough effect in the repeat runs; inconclusive = weak or mixed curves, or effect the other way; inactive = flat fitted curve, though single readings scatter.

Columns and labels:
[1] = cAMP Responsive Elements (CRE) small molecule antagonists, cell-based qHTS assay: qHTS cell viability counter screen (AID 2060913); conditions: CRE-bla HEK293T viability, CellTiter-Glo luminescence, 5 h; series mostly up to 92.4 µM; note: nearly all actives have a fitted effect of over 40% in size
Outline: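 CRE-bla HEK293T cells (2,000/well, 18 h) given compound plus NKH477 0.25 uM final for 3 h at 37C; viability counter-screen by CellTiter-Glo luminescence in same wells after 30 min.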

[2] = cAMP Responsive Elements (CRE) small molecule agonists, cell-based qHTS assay: qHTS cell viability counter screen (AID 2060914); conditions: CRE-bla HEK293T viability, CellTiter-Glo luminescence, 5 h; series mostly up to 92.4 µM;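 note: viability read after 3 h of compound exposure; nearly all actives have a fitted effect of over 50% in size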
Outline: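 CRE-bla HEK 293T cells, plated 18 h at 37 °C, were exposed to compounds for 3 h at 37 °C/5% CO2. Viability was then measured in the same wells by CellTiter-Glo luminescence after 30 min at room temperature.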

SMILES | Potency [1] | Potency [2] | viability change, negative = cytotoxic [1] | activity change, negative = cytotoxicity [2]
Cc1occc1C(=O)Nc1ccc(C(=O)N2CCC(F)(F)/C(=C\C(=O)N3CCC(N4CCCCC4)CC3)c3ccccc32)cc1 | inactive | inactive | – | –
O=C1OC(O)C(C(Cl)Cl)=C1Cl (stereo unspecified) | inactive | inactive | – | –
CCC(=O)C1CC(C(C)C)CC=C1C (stereo unspecified) | inactive | inactive | – | –
CC(=O)[C@H]1[C@H](C#N)C[C@H]2[C@@H]3CC=C4C[C@@H](O)CC[C@]4(C)[C@H]3CC[C@@]21C | inactive | inactive | – | –
O=c1[nH]nc(-c2ccc([N+](=O)[O-])o2)o1 | inactive | inactive | – | –
Cc1[nH]c(C)c(Cl)c(=O)c1Cl | – | – | 2.74% [at 18.9 µM] | 4.19% [at 18.9 µM]
CCc1ccc(O)cc1 | inactive | inactive | – | –
C[N+]1(CC2COC(c3ccccc3)(C3CCCCC3)O2)CCCCC1 (stereo unspecified) | inactive | inactive | – | –
CCCCCCCCC | inactive | inactive | – | –
CCC(=O)OC | inactive | inactive | – | –
O=S(=O)(O)c1cc(O)c(O)c(S(=O)(=O)O)c1 | inactive | inactive | – | –
Cc1cc(O)c2c(c1)C(=O)c1cccc(O)c1C2=O | inactive | inactive | – | –
O=C(O)CCCCCCCCCC(=O)O | inactive | inactive | – | –
Nc1ccc(C(=O)N2CC3CC(CN(Cc4ccccc4)C3)C2)cc1 | inactive | inactive | – | –
CCCCCOC(=O)CCCCC | inactive | inactive | – | –
CC(C)CCCC(=O)O | inactive | inactive | – | –
Nc1ccn([C@@H]2O[C@H](CO)[C@@H](O)C2O)c(=O)n1 (stereo partly specified) | inactive | inactive | – | –
C[C@]12CCC(=O)C=C1CC[C@@H]1[C@@H]2C(=O)C[C@@]2(C)[C@H]1CC[C@]2(O)C(=O)CO | inactive | inactive | – | –
